Measured values: the supplement of paper PMC4466140

target: AgAbp1; assay: SPOT peptide array binding signal intensity (averaged, normalized) (arbitrary units (background-subtracted, floor 0; scale differs between SH3 domains)); higher = stronger binding of the SH3 domain to the peptide
Method: (§1)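 GST-tagged SH3 domains from S. cerevisiae (Sc), A. gossypii (Ag), C. albicans (Ca) and S. pombe (Sp) were incubated at 10 ug/ml overnight at 4 C on cellulose SPOT membranes carrying 292 synthetic 15-mer peptides mined from the S. cerevisiae proteome (cysteines replaced by serines). Binding was detected with anti-GST antibody, HRP secondary and chemiluminescence, quantified with Genespotter, and reported as normalized spot intensities averaged over biological replicates.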

| Binder | SPOT peptide array binding signal intensity |
| --- | --- |
| KIRRSSLMIPNPQQF | 26.5 |

target: AgBbc1; assay: as above
Method: as §1

| Binder | SPOT peptide array binding signal intensity |
| --- | --- |
| KIRRSSLMIPNPQQF | 56.5 |

target: AgBem1-D1; assay: as above
Method: as §1

| Binder | SPOT peptide array binding signal intensity |
| --- | --- |
| KIRRSSLMIPNPQQF | 234 |

target: AgBzz1-D1; assay: as above
Method: as §1

| Binder | SPOT peptide array binding signal intensity |
| --- | --- |
| KIRRSSLMIPNPQQF | 18.5 |

target: AgBzz1-D2; assay: as above
Method: as §1

| Binder | SPOT peptide array binding signal intensity |
| --- | --- |
| KIRRSSLMIPNPQQF | 39 |

target: AgCyk3; assay: as above
Method: as §1

| Binder | SPOT peptide array binding signal intensity |
| --- | --- |
| KIRRSSLMIPNPQQF | ≤ 0 |

target: AgFus1; assay: as above
Method: as §1

| Binder | SPOT peptide array binding signal intensity |
| --- | --- |
| KIRRSSLMIPNPQQF | 88 |

target: AgHof1; assay: as above
Method: as §1

| Binder | SPOT peptide array binding signal intensity |
| --- | --- |
| KIRRSSLMIPNPQQF | 56.8 |

target: AgHse1; assay: as above
Method: as §1

| Binder | SPOT peptide array binding signal intensity |
| --- | --- |
| KIRRSSLMIPNPQQF | 138 |

target: AgLsb1; assay: as above
Method: as §1

| Binder | SPOT peptide array binding signal intensity |
| --- | --- |
| KIRRSSLMIPNPQQF | 86.5 |

target: AgLsb4; assay: as above
Method: as §1

| Binder | SPOT peptide array binding signal intensity |
| --- | --- |
| KIRRSSLMIPNPQQF | 14 |

target: AgMyo5; assay: as above
Method: as §1

| Binder | SPOT peptide array binding signal intensity |
| --- | --- |
| KIRRSSLMIPNPQQF | 2 |

target: AgNbp2; assay: as above
Method: as §1

| Binder | SPOT peptide array binding signal intensity |
| --- | --- |
| KIRRSSLMIPNPQQF | 15 |

target: AgRvs167; assay: as above
Method: as §1

| Binder | SPOT peptide array binding signal intensity |
| --- | --- |
| KIRRSSLMIPNPQQF | 1.67 |

target: AgSho1; assay: as above
Method: as §1

| Binder | SPOT peptide array binding signal intensity |
| --- | --- |
| KIRRSSLMIPNPQQF | 15.5 |

target: AgSla1-D1-D2; assay: as above
Method: as §1

| Binder | SPOT peptide array binding signal intensity |
| --- | --- |
| KIRRSSLMIPNPQQF | 186 |

target: AgSla1-D3; assay: as above
Method: as §1

| Binder | SPOT peptide array binding signal intensity |
| --- | --- |
| KIRRSSLMIPNPQQF | 3.5 |

target: CaAbp1-D1; assay: as above
Method: as §1

| Binder | SPOT peptide array binding signal intensity |
| --- | --- |
| KIRRSSLMIPNPQQF | 316 |

target: CaAbp1-D2; assay: as above
Method: as §1

| Binder | SPOT peptide array binding signal intensity |
| --- | --- |
| KIRRSSLMIPNPQQF | 153 |

target: CaBbc1; assay: as above
Method: as §1

| Binder | SPOT peptide array binding signal intensity |
| --- | --- |
| KIRRSSLMIPNPQQF | 214 |

target: CaBem1-D1; assay: as above
Method: as §1

| Binder | SPOT peptide array binding signal intensity |
| --- | --- |
| KIRRSSLMIPNPQQF | 65.5 |

target: CaBzz1-D1; assay: as above
Method: as §1

| Binder | SPOT peptide array binding signal intensity |
| --- | --- |
| KIRRSSLMIPNPQQF | 195 |

target: CaBzz1-D2; assay: as above
Method: as §1

| Binder | SPOT peptide array binding signal intensity |
| --- | --- |
| KIRRSSLMIPNPQQF | 206 |

target: CaCyk3; assay: as above
Method: as §1

| Binder | SPOT peptide array binding signal intensity |
| --- | --- |
| KIRRSSLMIPNPQQF | 11 |

target: CaFus1; assay: as above
Method: as §1

| Binder | SPOT peptide array binding signal intensity |
| --- | --- |
| KIRRSSLMIPNPQQF | 383 |

target: CaHof1; assay: as above
Method: as §1

| Binder | SPOT peptide array binding signal intensity |
| --- | --- |
| KIRRSSLMIPNPQQF | 1 |

target: CaHse1; assay: as above
Method: as §1

| Binder | SPOT peptide array binding signal intensity |
| --- | --- |
| KIRRSSLMIPNPQQF | 12.5 |

target: CaLsb1; assay: as above
Method: as §1

| Binder | SPOT peptide array binding signal intensity |
| --- | --- |
| KIRRSSLMIPNPQQF | 4 |

target: CaLsb4; assay: as above
Method: as §1

| Binder | SPOT peptide array binding signal intensity |
| --- | --- |
| KIRRSSLMIPNPQQF | 72.5 |

target: CaMyo5; assay: as above
Method: as §1

| Binder | SPOT peptide array binding signal intensity |
| --- | --- |
| KIRRSSLMIPNPQQF | 20.5 |

target: CaNbp2; assay: as above
Method: as §1

| Binder | SPOT peptide array binding signal intensity |
| --- | --- |
| KIRRSSLMIPNPQQF | 129 |

target: CaRvs167; assay: as above
Method: as §1

| Binder | SPOT peptide array binding signal intensity |
| --- | --- |
| KIRRSSLMIPNPQQF | 42.3 |

target: CaRvs167-3; assay: as above
Method: as §1

| Binder | SPOT peptide array binding signal intensity |
| --- | --- |
| KIRRSSLMIPNPQQF | 7.5 |

target: CaSho1; assay: as above
Method: as §1

| Binder | SPOT peptide array binding signal intensity |
| --- | --- |
| KIRRSSLMIPNPQQF | 84.5 |

target: CaSla1-D1-D2; assay: as above
Method: as §1

| Binder | SPOT peptide array binding signal intensity |
| --- | --- |
| KIRRSSLMIPNPQQF | 532 |

target: CaSla1-D3; assay: as above
Method: as §1

| Binder | SPOT peptide array binding signal intensity |
| --- | --- |
| KIRRSSLMIPNPQQF | 352 |

target: ScAbp1; assay: as above
Method: as §1

| Binder | SPOT peptide array binding signal intensity |
| --- | --- |
| KIRRSSLMIPNPQQF | 42 |

target: ScBbc1; assay: as above
Method: as §1

| Binder | SPOT peptide array binding signal intensity |
| --- | --- |
| KIRRSSLMIPNPQQF | 22.2 |

target: ScBem1-D1; assay: as above
Method: as §1

| Binder | SPOT peptide array binding signal intensity |
| --- | --- |
| KIRRSSLMIPNPQQF | 136 |

target: ScBzz1-D1; assay: as above
Method: as §1

| Binder | SPOT peptide array binding signal intensity |
| --- | --- |
| KIRRSSLMIPNPQQF | 40 |

target: ScBzz1-D2; assay: as above
Method: as §1

| Binder | SPOT peptide array binding signal intensity |
| --- | --- |
| KIRRSSLMIPNPQQF | 32 |

target: ScCyk3; assay: as above
Method: as §1

| Binder | SPOT peptide array binding signal intensity |
| --- | --- |
| KIRRSSLMIPNPQQF | 24 |

target: ScFus1; assay: as above
Method: as §1

| Binder | SPOT peptide array binding signal intensity |
| --- | --- |
| KIRRSSLMIPNPQQF | 68 |

target: ScHof1; assay: as above
Method: as §1

| Binder | SPOT peptide array binding signal intensity |
| --- | --- |
| KIRRSSLMIPNPQQF | ≤ 0 |

target: ScHse1; assay: as above
Method: as §1

| Binder | SPOT peptide array binding signal intensity |
| --- | --- |
| KIRRSSLMIPNPQQF | 388 |

target: ScLsb1; assay: as above
Method: as §1

| Binder | SPOT peptide array binding signal intensity |
| --- | --- |
| KIRRSSLMIPNPQQF | 20.5 |

target: ScLsb2; assay: as above
Method: as §1

| Binder | SPOT peptide array binding signal intensity |
| --- | --- |
| KIRRSSLMIPNPQQF | 1.5 |

target: ScLsb3; assay: as above
Method: as §1

| Binder | SPOT peptide array binding signal intensity |
| --- | --- |
| KIRRSSLMIPNPQQF | 15.5 |

target: ScLsb4; assay: as above
Method: as §1

| Binder | SPOT peptide array binding signal intensity |
| --- | --- |
| KIRRSSLMIPNPQQF | ≤ 0 |

target: ScMyo3; assay: as above
Method: as §1

| Binder | SPOT peptide array binding signal intensity |
| --- | --- |
| KIRRSSLMIPNPQQF | 5 |

target: ScMyo5; assay: as above
Method: as §1

| Binder | SPOT peptide array binding signal intensity |
| --- | --- |
| KIRRSSLMIPNPQQF | 7 |

target: ScNbp2; assay: as above
Method: as §1

| Binder | SPOT peptide array binding signal intensity |
| --- | --- |
| KIRRSSLMIPNPQQF | 126 |

target: ScPex13; assay: as above
Method: as §1

| Binder | SPOT peptide array binding signal intensity |
| --- | --- |
| KIRRSSLMIPNPQQF | 46 |

target: ScRvs167; assay: as above
Method: as §1

| Binder | SPOT peptide array binding signal intensity |
| --- | --- |
| KIRRSSLMIPNPQQF | 40.2 |

target: ScSho1; assay: as above
Method: as §1

| Binder | SPOT peptide array binding signal intensity |
| --- | --- |
| KIRRSSLMIPNPQQF | 304 |

target: ScSla1-D1-D2; assay: as above
Method: as §1

| Binder | SPOT peptide array binding signal intensity |
| --- | --- |
| KIRRSSLMIPNPQQF | 526 |

target: ScSla1-D3; assay: as above
Method: as §1

| Binder | SPOT peptide array binding signal intensity |
| --- | --- |
| KIRRSSLMIPNPQQF | 337 |

target: SpAbp1-D1; assay: as above
Method: as §1

| Binder | SPOT peptide array binding signal intensity |
| --- | --- |
| KIRRSSLMIPNPQQF | 95 |

target: SpBbc1; assay: as above
Method: as §1

| Binder | SPOT peptide array binding signal intensity |
| --- | --- |
| KIRRSSLMIPNPQQF | 3.5 |

target: SpBzz1-D1; assay: as above
Method: as §1

| Binder | SPOT peptide array binding signal intensity |
| --- | --- |
| KIRRSSLMIPNPQQF | 311 |

target: SpBzz1-D2; assay: as above
Method: as §1

| Binder | SPOT peptide array binding signal intensity |
| --- | --- |
| KIRRSSLMIPNPQQF | ≤ 0 |

target: SpCyk3; assay: as above
Method: as §1

| Binder | SPOT peptide array binding signal intensity |
| --- | --- |
| KIRRSSLMIPNPQQF | 6 |

target: SpHof1; assay: as above
Method: as §1

| Binder | SPOT peptide array binding signal intensity |
| --- | --- |
| KIRRSSLMIPNPQQF | 94.5 |

target: SpHof1-2; assay: as above
Method: as §1

| Binder | SPOT peptide array binding signal intensity |
| --- | --- |
| KIRRSSLMIPNPQQF | 24 |

target: SpHof1-3; assay: as above
Method: as §1

| Binder | SPOT peptide array binding signal intensity |
| --- | --- |
| KIRRSSLMIPNPQQF | 241 |

target: SpHse1; assay: as above
Method: as §1

| Binder | SPOT peptide array binding signal intensity |
| --- | --- |
| KIRRSSLMIPNPQQF | 184 |

target: SpLsb1; assay: as above
Method: as §1

| Binder | SPOT peptide array binding signal intensity |
| --- | --- |
| KIRRSSLMIPNPQQF | 5.5 |

target: SpLsb4; assay: as above
Method: as §1

| Binder | SPOT peptide array binding signal intensity |
| --- | --- |
| KIRRSSLMIPNPQQF | 144 |

target: SpMyo1; assay: as above
Method: as §1

| Binder | SPOT peptide array binding signal intensity |
| --- | --- |
| KIRRSSLMIPNPQQF | 9.5 |

target: SpNbp2; assay: as above
Method: as §1

| Binder | SPOT peptide array binding signal intensity |
| --- | --- |
| KIRRSSLMIPNPQQF | 33 |

target: SpPex13; assay: as above
Method: as §1

| Binder | SPOT peptide array binding signal intensity |
| --- | --- |
| KIRRSSLMIPNPQQF | 162 |

target: SpRvs167; assay: as above
Method: as §1

| Binder | SPOT peptide array binding signal intensity |
| --- | --- |
| KIRRSSLMIPNPQQF | 17.3 |

target: SpSla1-D1-D2; assay: as above
Method: as §1

| Binder | SPOT peptide array binding signal intensity |
| --- | --- |
| KIRRSSLMIPNPQQF | 8 |

target: SpSla1-D3; assay: as above
Method: as §1

| Binder | SPOT peptide array binding signal intensity |
| --- | --- |
| KIRRSSLMIPNPQQF | 68 |
